{"source": "PubChem BioAssay (NCI)", "note": "The panel holds about 83,000 compounds, 20% with a hit somewhere; the sample as a whole holds those more often.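 Interpretation: 100, growth as untreated; towards 0, rising growth inhibition; 0, no net growth; 0 to -100, cell death. Compounds scoring below 10 were considered active.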 Unmarked numbers belong to inactive results. Activity calls are given as the source filed them."}
{"tested_on": "MDA-MB-468 breast", "assay": "NCI-60 one-dose screen, 48 h (100 = growth as untreated, 0 = no growth, -100 = all killed)", "details": "10 µM unless noted"}
{"smiles": "Cc1ccccc1NC(=O)NC(CC(N)=O)c1ccc2c(c1)nc(-c1cccc(Oc3ccc(C(C)(C)C)cc3)c1)n2CCCN1CCCCC1C", "note": "(stereo not given)", "growth": "-78.8% (active)"}
{"smiles": "C=CC(=O)Nc1cccc(Nc2nc(SC)nc(-c3cccc([N+](=O)[O-])c3)c2C#N)c1", "growth": "55.9%"}
{"smiles": "CCCCOc1c(N)cc(Cl)cc1C(=O)OCCN(CC)CC", "growth": "112%"}
{"smiles": "COc1ccc(CCN2C(=O)C(C)(C)SC2=S)cc1OC", "growth": "105%"}
{"smiles": "CCCCCc1ccc(S(=O)(=O)Nc2cc(-c3csc(NC(=O)CN4CCN(CCO)CC4)n3)ccc2OC)cc1", "growth": "69.1%"}
{"smiles": "CN(C)c1nc(-c2ccco2)n2nc(-c3ccc(Cl)cc3)cc2n1", "growth": "78.3%"}
{"smiles": "COc1ccc(-c2nnc(SCC(=O)Nc3ccc(C(=O)/C=C/c4cc(OC)c(OC)c(OC)c4)cc3)n2-c2ccccc2)cc1OC", "growth": "-14.2% [100 µM] (active)"}
{"smiles": "CC(=O)[C@@H]1CC[C@]2(CO)CC[C@]3(C)[C@H](CC[C@@H]4[C@@]5(C)CCCNC(C)(C)[C@@H]5CC[C@]43C)[C@@H]12", "growth": "106%"}
{"smiles": "O=S(=O)(Nc1ccc(-c2nc(-c3cccc(OCCN4CCOCC4)c3)c(-c3ccnc(Br)c3)[nH]2)cc1)c1ccccc1", "growth": "1.46% (active)"}
{"smiles": "CCNC(=O)c1[nH]cc(-c2ccc(OC)cc2)c1-c1cc(OC)c(OC)c(OC)c1", "growth": "18.5%"}
{"smiles": "O=C(Nc1cccc(-n2ccc3c(NC(=O)c4ccccc4)nccc32)c1)c1ccc(Cl)c(Cl)c1", "growth": "-94.1% (active)"}
{"smiles": "Cc1cc(C(=O)Nc2cc(Oc3ccc4nc(NC(=O)C5CC5)cn4n3)ccc2C)n(C)n1", "growth": "21%"}
{"smiles": "Cc1ccc(CSCc2ccc(C(=O)NC3CC3)o2)cc1", "growth": "49.2%"}
{"smiles": "Cc1ccc(/C=C/c2nn3c(-c4ccco4)nnc3s2)cc1C", "growth": "107%"}
{"smiles": "C=CCN(CCOC(=O)c1ccc([N+](=O)[O-])cc1)CCOC(=O)c1ccc([N+](=O)[O-])cc1", "growth": "105%"}
{"smiles": "Fc1ccc(/C=C/[C@@H]2C[C@@H](F)CCO2)cc1", "growth": "84%"}
{"smiles": "COc1cc(-c2nc(SC(C)C)nc(Nc3ccccc3C)c2C#N)cc(OC)c1OC", "growth": "111%"}
{"smiles": "CCCCN1CCN(c2ccc3nc(-c4ccc5nc(-c6ccc(OCC)c(OCC)c6)[nH]c5c4)[nH]c3c2)CC1", "growth": "-77.8% (active)"}
{"smiles": "O=[N+]([O-])c1ccc(N/N=C(\\C(=N/Nc2ccc([N+](=O)[O-])cc2[N+](=O)[O-])c2ccccc2)c2ccccc2)c([N+](=O)[O-])c1", "growth": "86.4%"}
{"smiles": "CC(C)(C)c1ccc(S(=O)(=O)Oc2ccc3c4c(c(=O)oc3c2)CCCCC4)cc1", "growth": "23.9%"}
{"smiles": "COc1cc2cc(Oc3ccc(NC(=O)Nc4ccc(F)c(C(F)(F)F)c4)cc3)c(C)nc2cc1OCCN(C)C", "growth": "93.4%"}
{"smiles": "O=[N+]([O-])c1ccc2[nH]c3nccc(NCc4cccc(Cl)c4)c3c2c1", "growth": "69%"}
{"smiles": "O=C(NCCCNc1cc(-c2cn(-c3ccccc3)nc2-c2cccc(O)c2)ccn1)c1ccc(F)cc1", "growth": "-41.4% (active)"}
{"smiles": "COc1cccc(-n2cc(-c3nc(Cl)c4ccccc4n3)nn2)c1", "growth": "117%"}
{"smiles": "CN(C)c1ccc(/C=C/C(=O)c2ccc(-n3cc(CN4CCN(c5cc6c(cc5F)c(=O)c(C(=O)O)cn6C5CC5)CC4)nn3)cc2)cc1", "growth": "32.9%"}
{"smiles": "CC1(C)NCCC[C@]2(C)[C@H]3CC[C@H]4[C@H]5[C@H](C(=O)/C=C/c6cccnc6)CCC[C@]5(CO)CC[C@@]4(C)[C@]3(C)CC[C@@H]12", "growth": "-12.6% (active)"}
{"smiles": "COc1ccc(-c2nc(SCCC(C)C)nc(N/N=C\\c3cccc([N+](=O)[O-])c3)c2C#N)cc1", "growth": "12.7%"}
{"smiles": "CN1CC(c2ccccc2)C(C(=O)c2ccc(Br)cc2)C12C(=O)Nc1ccccc12", "note": "(stereo not given)", "growth": "106%"}
{"smiles": "CN(C)N1C(=O)c2c(Cl)c(Cl)c(Cl)c(Cl)c2C1=O", "growth": "96.1%"}
{"smiles": "COc1ccccc1C(=O)Nc1cccc(NC(=O)c2ccoc2C)c1", "growth": "14%"}
{"smiles": "Cc1cccc(CNc2c3ccccc3nc3ccccc23)c1", "growth": "-0.391% (active)"}
{"smiles": "CCCCC(=O)OCC1OC(n2cnc3c(=S)nc[nH]c32)C(OC(=O)CCCC)C1OC(=O)CCCC", "note": "(stereo not given)", "growth": "67.4%"}
{"smiles": "Cc1cccc(OCC(O)CN2CCN(c3ccc(Cl)cc3)CC2)c1", "note": "(stereo not given)", "growth": "112%"}
{"smiles": "N=C(N)c1ccc(-c2ccc(-c3ccc(-c4cccs4)s3)s2)cc1F", "growth": "79.5%"}
{"smiles": "C=C1C(=O)O[C@H]2[C@H]1CC/C(COC(=O)NCc1ccc(Cn3c(=O)sn(-c4ccc(C#N)cc4)c3=O)cc1)=C\\CC[C@@]1(C)O[C@@H]21", "growth": "7.72% (active)"}
{"smiles": "COc1cccc(CCNc2ncnc3c2ncn3Cc2nnc3c4ccccc4c(Cl)nn23)c1", "growth": "57.4%"}
{"smiles": "C#CCOc1ccc(C(Nc2ccc(Cl)cc2)c2nnnn2C2CCCCC2)cc1", "note": "(stereo not given)", "growth": "87.1%"}
{"smiles": "COc1ccc(OC)c(Nc2nc(-c3c(C)nc4sccn34)cs2)c1", "growth": "24.5%"}
{"smiles": "CCN(CC)CC(=O)N(CC)c1ccc(C)c(Cl)c1", "growth": "95.6%"}
{"smiles": "Cc1ccc(-c2nc3ccc(Cl)cc3c(=O)n2N2C(=O)CSC2c2ccccc2Cl)cc1", "note": "(stereo not given)", "growth": "107%"}
